High-throughput results as filed in PubChem BioAssay.
Shiga toxin inh: inhibitors of Shiga toxin in Vero cells; hit rate 9.2% among 290,000; inhibition, % at 38.7 µM; Vero cells, Shiga toxin protein synthesis inhibition reporter; in the data active = inhibition mostly above about 28%, no sharp cut-off; inactive = mostly below about 43%; also: 0% is about no effect
Cycloheximide cs: counter-screen hit for Shiga toxin inhibitors, cycloheximide; cell reporter, cycloheximide protein synthesis inhibition counterscreen; max response, %; hit rate 12% among 300,000; in the data active = max response mostly above about 13%, no sharp cut-off; inactive = mostly below about 14%; also: read at 38.3 µM for the half of the compounds with a filed dose; 0% is about no effect
Pf growth 48h: inhibits P. falciparum growth in the first generation, 48 h | P. falciparum luciferase growth in erythrocytes, 48 h | hit rate 5.9% among 310,000 | AID 504832 | Potency, µM (highest dose often 28.7 µM), for inactives: at the top dose activity change, negative = inhibition, actives largely listed as inhibitors; also: potency is read from the fitted curve at half-maximal effect; % is scaled to controls: 0 for no effect and ±100 for the full control effect
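First compound was added to culture medium, then infected red cells at 0.1% parasitemia and 2% hematocrit (final). After incubation at 37 C under 5% CO2, luciferase detection reagent was dispensed and light output recorded.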
NS1 inh: blocks influenza NS1 protein function; hit rate 0.4% among 270,000; Potency, µM (top dose mostly 46.1 µM), for inactives: at the top dose activity, positive = more growth; calls by dose curve; also: potency is read from the fitted curve at half-maximal effect; actives are rising curves; nearly all actives have a fitted effect of over 50% in size
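OD600 was taken as the measure of yeast growth restored by compound in an NS1-expressing S. cerevisiae strain. Cells had been washed out of glucose medium and diluted 1:100 into galactose -URA medium, pH 6.0.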
Pf growth 96h: inhibits malaria parasite growth, 96 h; AID 504834; Potency, µM (highest dose often 28.7 µM), without a hit: at the highest dose activity change, negative = inhibition, actives largely listed as inhibitors; P. falciparum luciferase reporter growth, 96 h; hit rate 6.9% among 320,000; also: potency is read from the fitted curve at half-maximal effect; % is scaled to controls: 0 for no effect and ±100 for the full control effect
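Infected RBCs, 2% Hct / 0.05% parasitemia final; luciferase-reporter P. falciparum; cpd 96 h, 37 C, 5% CO2; luciferase detection reagent; luminescence.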
FBPA Giardia inh: blocks Giardia fructose-bisphosphate aldolase activity. purified Giardia FBPA. Potency, µM (doses to about 59.6 µM), inactives show at the top dose activity, negative = inhibition, usual class: inhibitors. hit rate 0.71% among 290,000. AID 2451; also: potency is read from the fitted curve at half-maximal effect; % is scaled to controls: 0 for no effect and ±100 for the full control effect; nearly all actives have a fitted effect of over 55% in size
Target sequence (A8B2U2 whole entry, looked up): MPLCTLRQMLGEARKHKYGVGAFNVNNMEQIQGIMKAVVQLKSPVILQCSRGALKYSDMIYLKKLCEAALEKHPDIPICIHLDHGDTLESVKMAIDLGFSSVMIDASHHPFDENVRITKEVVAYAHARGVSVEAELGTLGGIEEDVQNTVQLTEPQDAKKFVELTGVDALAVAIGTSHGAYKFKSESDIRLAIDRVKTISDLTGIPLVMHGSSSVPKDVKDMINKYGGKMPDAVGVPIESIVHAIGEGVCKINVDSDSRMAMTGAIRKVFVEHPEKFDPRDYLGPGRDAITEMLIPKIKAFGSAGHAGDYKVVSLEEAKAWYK
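Giardia FBPA (40 nM reagent) was preincubated 10 min at RT with compound (up to 57.5 uM final), then substrate plus GAPDH/TPI/NAD/arsenate coupling system with diaphorase/resazurin was added; resorufin fluorescence (525/598 nm) was read after 20 min.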
Starred values were filed as active, the others as inactive; [ ] = dose if it differs, or a comment. Hits are enriched below; roughly 21% of the tested compounds scored in any of these assays. Unless noted, calls follow the shape of the dose curve; as a rule, active = well fitted curve in the direction sought with a large enough effect; inconclusive = small, poorly fitted or top-dose-only effect, or another doubt; inactive = no such curve, though single readings can be large; an effect the other way counts as inactive or inconclusive.

O=C(COC(=O)c1cc(-c2ccccc2)nc2ccccc12)Nc1ccc2c(c1)OCO2 was read as Shiga toxin inh -7.7, Cycloheximide cs -2.2, Pf growth 48h 8.9%, NS1 inh 12.1%, Pf growth 96h 24.5% and FBPA Giardia inh -0.6%.
Cc1ccc(CN(Cc2cc3cc(C)ccc3[nH]c2=O)C(=O)N2CCOCC2)cc1 was read as Shiga toxin inh 2.9, Cycloheximide cs -0.6, Pf growth 48h 6.57µM*, NS1 inh -8.4%, Pf growth 96h inconclusive and FBPA Giardia inh -0.3%.
Cn1cc(/C=C/C(=O)c2ccccc2)c2ccccc21 was read as Shiga toxin inh 73.8*, Cycloheximide cs 40.6*, Pf growth 48h -4.2%, NS1 inh -8.6%, Pf growth 96h 34.7% and FBPA Giardia inh -29.9%.
O=C(OCC(=O)N1CCc2ccccc21)c1c2c(nc3ccccc13)CCCCC2 was read as Shiga toxin inh active, Cycloheximide cs 19.9*, Pf growth 48h 4.65µM*, NS1 inh -19.0%, Pf growth 96h -88.2% and FBPA Giardia inh -1.9%.
`CCCOc1ccc(/C=C2\SC(N)=NC2=O)cc1OC` gave Shiga toxin inh 21.8, Cycloheximide cs -1.0, Pf growth 48h -5.5%, NS1 inh 7.7%, Pf growth 96h 21.7% and FBPA Giardia inh 0.0%.
`CCN1CCN(CCCNC(=O)CCC(=O)N2CCOc3ccc(Cl)cc32)CC1` gave Shiga toxin inh -1.6, Cycloheximide cs -1.0, Pf growth 48h 3.2%, NS1 inh -12.5%, Pf growth 96h inconclusive and FBPA Giardia inh -7.5%.
For Cc1ccc(S(=O)(=O)Nc2nc(-c3ccc(F)cc3)cs2)cc1 the results were Shiga toxin inh -0.5, Cycloheximide cs 13.3*, Pf growth 48h 55.2%, NS1 inh -31.9%, Pf growth 96h 69.1% and FBPA Giardia inh 14.5%.
Screening Cc1c(C)n(-c2ccc(Cl)cc2)c2ncnc(N)c12 returned Shiga toxin inh 19.2, Cycloheximide cs 4.0, Pf growth 48h 0.6%, NS1 inh -23.3%, Pf growth 96h 10.5% and FBPA Giardia inh 5.0%.
Cc1cc(Cc2ccc([N+](=O)[O-])cc2)c(C)cn1 was read as Cycloheximide cs -5.2, Pf growth 48h -14.3%, NS1 inh 5.9%, Pf growth 96h 5.0% and FBPA Giardia inh 6.6%.
`CCOc1ccc(N(CC(=O)NC(C(C)C)C(C)C)S(=O)(=O)c2ccc(OC)c(OC)c2)cc1` gave Shiga toxin inh 15.6, Cycloheximide cs -2.7, Pf growth 48h inconclusive, NS1 inh -3.5%, Pf growth 96h -4.1% and FBPA Giardia inh -2.0%.
Screening O=C(NCCc1ccccc1)C(=O)N/N=C/c1ccc2c(c1)OCO2 returned Shiga toxin inh 20.3, Cycloheximide cs 4.6, Pf growth 48h 36.9%, NS1 inh 18.8%, Pf growth 96h 45.4% and FBPA Giardia inh 0.0%.
Cn1c(N)c(C(=O)COC(=O)c2ccc(Cl)c(S(=O)(=O)N3CCCC3)c2)c(=O)n(C)c1=O was read as Shiga toxin inh -4.5, Cycloheximide cs 7.3, Pf growth 48h 8.28µM*, NS1 inh 3.7%, Pf growth 96h inconclusive and FBPA Giardia inh -12.4%.
Screening Cc1nc(C#N)c(N/N=C/c2cccc(Cl)c2)o1 returned Shiga toxin inh 53.7*, Cycloheximide cs 35.9*, Pf growth 48h 107.7%, NS1 inh -39.0%, Pf growth 96h 35.8% and FBPA Giardia inh -11.7%.
For Cc1cccc(C)c1NC(=O)Nc1ccc2c(c1)OCO2 the results were Shiga toxin inh 37.7, Cycloheximide cs 27.0, Pf growth 48h inconclusive, Pf growth 96h -1.8% and FBPA Giardia inh 3.5%.
COc1ccc(C(=O)N/N=C(\C)CC(=O)Nc2ccccn2)cc1OC was read as Shiga toxin inh 1.4, Cycloheximide cs -5.7, Pf growth 48h 15.3%, NS1 inh 4.0%, Pf growth 96h -22.4% and FBPA Giardia inh -18.3%.
For Cn1c(C(=O)N/N=C/c2ccccc2)cc2ccccc21 the results were Shiga toxin inh 43.6, Cycloheximide cs 20.8*, Pf growth 48h 55.9%, NS1 inh -15.3%, Pf growth 96h -8.6% and FBPA Giardia inh 4.8%.
O=C1c2ccccc2C(=O)N1CCCc1nc(-c2ccc(Cl)cc2)no1 was read as Shiga toxin inh -15.9, Cycloheximide cs -1.4, NS1 inh 6.7%, Pf growth 96h inconclusive and FBPA Giardia inh -1.1%.
For O=C(Nc1ccc(Cl)cc1F)c1cccc2ccccc12 the results were Shiga toxin inh 33.7*, Cycloheximide cs 26.5*, Pf growth 48h 34.7%, NS1 inh -10.1%, Pf growth 96h inconclusive and FBPA Giardia inh -3.7%.
Cc1ccc(N(C(=O)CCC(=O)Nc2cc(C)on2)C(C(=O)NC2CCCC2)c2cccs2)cc1 (stereo not given) was read as Shiga toxin inh -8.3, Cycloheximide cs -5.0, Pf growth 48h 11.7µM*, NS1 inh 2.5% and FBPA Giardia inh 0.3%.
For CCOc1cc2c(cc1OCC)-n1cccc1C(c1ccccc1F)NC2 (stereo not given) the results were Shiga toxin inh -14.7, Cycloheximide cs 2.0, Pf growth 48h 8.28µM*, NS1 inh 3.1%, Pf growth 96h inconclusive and FBPA Giardia inh -7.3%.
`Cc1ccc(C(NC(=O)N2CC(C)OC(C)C2)C(Cl)Cl)cc1F` (stereo not given) gave Shiga toxin inh -6.3, Cycloheximide cs 0.8, Pf growth 48h inconclusive, NS1 inh -9.4%, Pf growth 96h -12.0% and FBPA Giardia inh -0.7%.
For COc1ccc(CC(=O)N2N=C(c3ccncc3)CC2(O)C(F)(F)F)cc1 (stereo not given) the results were Shiga toxin inh -9.8, Cycloheximide cs 0.4, Pf growth 48h inconclusive, Pf growth 96h 0.0% and FBPA Giardia inh 3.2%.
Screening CCOC(=O)CN(c1cc([N+](=O)[O-])ccc1OC)S(C)(=O)=O returned Shiga toxin inh -17.0, Cycloheximide cs 1.3, Pf growth 48h 1.5%, NS1 inh 7.1%, Pf growth 96h inactive and FBPA Giardia inh 13.7%.
CCC(C)C(NC(=O)OC(C)(C)C)C(=O)NC1COC2CC(n3ccc(NC(C)=O)nc3=O)OC12 (stereo not given) was read as Shiga toxin inh -5.0, Cycloheximide cs -7.4 and FBPA Giardia inh 2.6%.
For COc1ccc(S(=O)(=O)N2CCN(CC(=O)Nc3cccc(OC)c3)CC2)cc1 the results were Shiga toxin inh 19.9, Cycloheximide cs 7.4, Pf growth 48h -12.1%, NS1 inh -28.5% and Pf growth 96h 13.1µM*.
Screening S=C(NCCc1ccccn1)Nc1cc(Cl)cc(Cl)c1 returned Shiga toxin inh -5.4, Cycloheximide cs -0.9, Pf growth 48h inconclusive, NS1 inh -9.1%, Pf growth 96h 13.1µM* and FBPA Giardia inh -3.8%.
For Cc1ccccc1NC(=O)c1c(F)c(F)c(F)c(F)c1F the results were Shiga toxin inh -9.4, Cycloheximide cs -0.7, Pf growth 48h -17.2%, NS1 inh 3.1% and FBPA Giardia inh 8.8%.
